Source: PubChem BioAssay (EPA / NIEHS)
Calls of active or inactive are those of the source. The calls were made as follows: active = hit-call score of the fitted dose curve at least 0.9, where 1 is the maximum; inactive = score below 0.9.

target: Transcriptional activator Myb (Homo sapiens) (UniProt P10242); test: ATG_Myb_CIS: Attagene CIS-FACTORIAL HepG2 Assay for human Myeloblastosis (Myb) Proto-Oncogene Transcription Factor (AID 2282986); details: HepG2 Attagene CIS-FACTORIAL Myb reporter transcription; actives raise or lower the signal
Description: ATG_CIS is a cell-based, multiplexed-readout assay that uses HepG2, a human liver cell line, with measurements taken at 24 hours after chemical dosing in a 24-well plate.ATG_Myb_CIS is one of 52 assay component(s) measured or calculated from the ATG_CIS assay. It is designed to make measurements of mRNA induction, a form of inducible reporter, as detected with fluorescence intensity signals by Reverse transcription polymerase chain reaction (RT-PCR) and Capillary electrophoresis technology.Data from the assay component ATG_Myb_CIS was analyzed into 1 assay endpoint. This assay endpoint, ATG_Myb_CIS, was analyzed with bidirectional fitting relative to DMSO as the negative control and baseline of activity. Using a type of inducible reporter, measures of mRNA for gain or loss-of-signal activity can be used to understand the reporter gene at the transcription factor-level as they relate to the gene MYB. Furthermore, this assay endpoint can be referred to as a primary readout, because this assay has produced multiple assay endpoints where this one serves a reporter gene function. To generalize the intended target to other relatable targets, this assay endpoint is annotated to the dna binding intended target family, where the subfamily is MYB proteins.
Human liver HepG2 cells are transiently transfected with multiple reporter transcription units (MRTUs) in 6-well plates using FuGene 6 reagent (Roche; 3 ml FuGene/1 mg DNA). The MRTU constructs are regulated by a cis-regulating element (promoter). […] A major difference between the CIS and TRANS system is that in CIS activities of endogenous TFs are measured, whereas the TRANS assay evaluates changes in activities of exogenous, chimeric NR-Gal4 proteins. […] At the end of 24 hour incubation, total RNA was isolated using TriZol reagent (Invitrogen). The isolated RNA is then reverse-transcribed using oligo(dT) primer and Mo-MLV reverse transcriptase (Invitrogen) with DNAse I (Ambion) treatment for 30 min. The one-tenth of the produced cDNA was amplified by PCR using Taq DNA polymerase (Invitrogen) and two reporter sequence-specific primers. The PCR products were fluorescently labeled by primer extension with 6-arboxyfluorescein (6-FAM) 5'-labeled reporter sequence-specific primer (2 min at 95 C, 20 s at 68 C and 10 min at 72 C) and these products were digested with 5U of HpaI (New England Biolabs) for 2h at 37 C. The fragments were purified using Qiaquick PCR columns (Qiagen), analyzed on an ABI 3130xL genetic analyzer (Applied Biosystems) with peak positions identified by using a set of X-rhodamine (ROX)-labeled MapMarker1000 molecular weight standards (BioVentures). The raw capillary electrophoresis data was processed using Attagraph software (Attagene).

Sequence of Transcriptional activator Myb (Homo sapiens) (P10242 whole entry, looked up): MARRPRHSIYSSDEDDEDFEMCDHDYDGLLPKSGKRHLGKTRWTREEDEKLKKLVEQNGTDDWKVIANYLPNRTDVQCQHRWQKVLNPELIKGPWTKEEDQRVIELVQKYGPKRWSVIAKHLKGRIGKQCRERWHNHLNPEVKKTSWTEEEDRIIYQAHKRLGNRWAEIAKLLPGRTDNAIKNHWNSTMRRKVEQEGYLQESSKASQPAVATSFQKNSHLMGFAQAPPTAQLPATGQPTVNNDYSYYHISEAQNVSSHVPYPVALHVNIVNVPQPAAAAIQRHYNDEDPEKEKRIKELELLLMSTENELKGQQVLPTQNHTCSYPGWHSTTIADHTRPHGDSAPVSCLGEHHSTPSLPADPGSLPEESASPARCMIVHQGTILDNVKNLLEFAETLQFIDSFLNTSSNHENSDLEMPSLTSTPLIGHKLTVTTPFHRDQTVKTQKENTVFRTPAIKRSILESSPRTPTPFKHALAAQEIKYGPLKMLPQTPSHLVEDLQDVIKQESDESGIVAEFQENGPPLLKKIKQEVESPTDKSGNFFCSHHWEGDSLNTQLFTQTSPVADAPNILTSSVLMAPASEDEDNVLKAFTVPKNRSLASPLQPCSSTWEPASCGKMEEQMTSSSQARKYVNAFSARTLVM

Row | Structure (SMILES) | outcome | AC50
1 | c1ccc2ncccc2c1 | inactive | 
2 | OC[C@H]1O[C@@H]2O[C@H]3[C@H](O)[C@@H](O)[C@@H](O[C@H]4[C@H](O)[C@@H](O)[C@@H](O[C@H]5[C@H](O)[C@@H](O)[C@@H](O[C@H]6[C@H](O)[C@@H](O)[C@@H](O[C@H]7[C@H](O)[C@@H](O)[C@@H](O[C@H]1[C@H](O)[C@H]2O)O[C@@H]7CO)O[C@@H]6CO)O[C@@H]5CO)O[C@@H]4CO)O[C@@H]3CO | inactive | 
3 | FC(F)C(F)(F)COCC1CO1 (stereo not given) | inactive | 
4 | Cc1ncc([C@@H](CCCCCCc2ccc3c(n2)NCCC3)CC(=O)O)cn1 | inactive | 
5 | NC(=O)N1c2ccccc2C=Cc2ccccc21 | inactive | 
6 | c1ccc2cc3ccccc3cc2c1 | inactive | 
7 | O=C(Cl)C(F)(F)C(F)(F)C(F)(F)C(=O)Cl | inactive | 
8 | Cc1ccc(S(=O)(=O)NC(=O)NN2CCCCCC2)cc1 | inactive | 
9 | CCCCCCCCCCCCCCO |  | 168 µM (active)
10 | O=C(O)CO | inactive | 
11 | C[Si](C)(C)C(F)(F)C(F)(F)C(F)(F)F | inactive | 
12 | CCCCOC(=O)c1ccccc1 | inactive | 
13 | CC(C)C(=O)Nc1ccc([N+](=O)[O-])c(C(F)(F)F)c1 | inactive | 
14 | CCCCCCCCCCCCCCCCOS(=O)(=O)O | inactive | 
15 | COc1cc2c(c(OC)c1OC)-c1ccc(OC)c(=O)cc1[C@@H](NC(C)=O)CC2 | inactive | 
16 | OCC(CO)(CO)CO | inactive | 
17 | CC(C)c1nnc2ccc(-c3ocnc3-c3cc(F)ccc3F)cn12 | inactive | 
18 | O=C1CN(N=Cc2ccc([N+](=O)[O-])o2)C(=O)N1 | inactive | 
19 | OC(Cn1cncn1)(Cn1cncn1)c1ccc(F)cc1F | inactive | 
20 | O=S1(=O)CCCO1 | inactive | 

Row | Structure (SMILES) | outcome | AC50
21 | OC(CCl)CCl | inactive | 
22 | O=C(O)[C@H](O)[C@@H](O)C(=O)O | inactive | 
23 | NC(=O)N(O)[C@@H]1COc2cc(OCc3ccccc3)ccc21 | inactive | 
24 | CCCC(CCC)C(=O)O | inactive | 
25 | FC(F)=C(F)C(F)(F)C(F)(F)C(F)(F)C(F)(F)C(F)(F)C(F)(F)F | inactive | 
26 | CCOc1ccc2[nH]cc(C(=O)NCc3ccccc3)c(=O)c2n1 | inactive | 
27 | CCCCCCCC1CCC(=O)O1 (stereo not given) | inactive | 
28 | FC(F)(F)COC(OCC(F)(F)F)OCC(F)(F)F | inactive | 
29 | O=C(O)c1ccc2c(c1)nc(C(=O)NC1CCN(C3CC3)CC1)n2Cc1cc(-c2ccc(Cl)s2)on1 | inactive | 
30 | CCOC(N)=O | inactive | 
31 | COCc1nnc(-c2ccc[n+]([O-])c2)n1-c1c(Cl)c(Cl)cc2[nH]c(=O)c(=O)[nH]c12 | inactive | 
32 | NCC(F)(F)C(F)(F)C(F)(F)C(F)(F)F | inactive | 
33 | NC(=O)NN=Cc1ccc([N+](=O)[O-])o1 | inactive | 
34 | Cn1c(=O)c2[nH]cnc2n(C)c1=O | inactive | 
35 | NC(N)=O | inactive | 
36 | CC[C@H](C)C(=O)O[C@H]1C[C@H](O)C=C2C=C[C@H](C)[C@H](CC[C@@H](O)C[C@@H](O)CC(=O)O)[C@H]21 | inactive | 
37 | C[C@@H](Oc1ccc(CNC(=O)c2cccnc2Oc2ccc3c(c2)OCO3)c(F)c1)C(=O)O | inactive | 
38 | NNC(=O)c1ccncc1 | inactive | 
39 | OCCNCCO | inactive | 
40 | OCc1c[nH]c2ccccc12 | inactive | 
